# Test results taken from PubChem BioAssay (NCI).
# Compounds without any hit were thinned out: in the full panel of roughly 83,000, 20% have a hit.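 Note: values are percent growth. 100 is the growth of untreated cells, values between 100 and 0 indicate rising inhibition; between -100 and 0 indicates cell death.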 A number with no mark means an inactive call. Calls of active or inactive are those of the source. How the source made its calls: active means growth percent below 10; inactive means the rest.
# System: HL-60(TB) leukemia
# Test: NCI-60 one-dose screen, 48 h (100 = growth as untreated, 0 = no growth, -100 = all killed)
# Conditions: 10 µM unless noted
row,SMILES,growth
1,Cn1ccc(=O)nc1,105%
2,COc1cc(C2C3=C(COC3=O)Nc3c2ccc2c3CCCC2)cc2c1OCO2 (stereo not given),-6.76% (active)
3,CC(=O)OCC1OC(OC2C(COC(C)=O)OC(OCCC[S-])C(OC(C)=O)C2OC(C)=O)C(OC(C)=O)C(OC(C)=O)C1OC(C)=O.[Au+].c1ccc(CN2[CH-]N(Cc3ccccc3)C(c3ccccc3)=C2c2ccccc2)cc1 (stereo not given),13.6%
4,COc1ccc(NC(=O)Nc2ccc(OCCCCCC(=O)NO)cc2)cc1,97.6%
5,CCN1C(=O)N(CC)C2Nn3c(s/c(=C4\C(=O)N(CC(C)C)c5ccccc54)c3=O)=NC21 (stereo not given),18.9%
6,CCCc1cc2cc(-n3nc(C)c4c3CC(C)(C)CC4=O)cc(NC3CCSCC3)c2c(=O)[nH]1,49.4%
7,O=[N+]([O-])/C(=C/c1ccccc1)c1ccccc1,85.6%
8,Cc1ccccc1CCO,100%
9,COc1ccc2c(c1)/C(=C\c1sc(=S)[nH]c1O)C(C(=O)O)=N2,101%
10,COc1ccc(-n2nc(C)c3c(Nc4ccc(NC(=O)Nc5ccc(Cl)c(C(F)(F)F)c5)cc4)ncnc32)cc1,-9.54% (active)
11,Nc1ccc(-n2c(=O)oc3ccc(Cl)cc3c2=O)c(Cl)c1,-42.8% (active)
12,O=C1OC(c2ccc(-c3ccccc3)cc2)=C/C1=C/c1c(Cl)cccc1Cl,77.8%
13,COc1ccc2c(c1)c(-c1nc(-c3c[nH]c4ncccc34)cs1)cn2CCCN1CCCCC1,-60.8% (active)
14,C=C(C)[C@@H]1CC[C@]2(C(=O)O)CC[C@]3(C)[C@H](CC[C@@H]4[C@@]5(C)CCC(N)C(C)(C)[C@@H]5CC[C@]43C)[C@@H]12 (stereo not given in full),-45.5% (active)
15,CC(CN1CCN(C)CC1)CN1c2ccccc2Sc2ccc(C(F)(F)F)cc21 (stereo not given),40.4%
16,Cc1cc(N)c(S(=O)(=O)O)c(N)c1,98.9%
17,O=c1c2cccc3c(NC4CCCCC4)ccc(c32)c2nc3ccccc3n12,62.6%
18,Cc1ccc(S(=O)(=O)c2nc(-c3ccccc3)oc2S(C)=O)cc1 (stereo not given),-47.4% (active)
19,C[n+]1c2ccccc2nc2c(N)cc(N)cc21,74.7%
20,O=C1C2=C(C(=O)c3c(O)ccc(O)c31)N(c1cccnc1)Cc1ccccc1O2,-23.5% (active)

row,SMILES,growth
1,O=c1c2c(=NCCCN3CCCC3)cc3c(=O)n(CCCN4CCCC4)c(=O)c4c(NCCCN5CCCC5)cc(c(O)n1CCCN1CCCC1)c2c4-3,29.9%
2,N#Cc1c(-c2ccc(Cl)cc2)nc(NN=Cc2cccc(Cl)c2)nc1N1CCOCC1,71.5%
3,O=C(O)c1cn(C2CC2)c2cc(N3CCN(C(=O)Nc4nc(-c5ccc(Br)cc5)cs4)CC3)c(F)cc2c1=O,-2.62% (active)
4,Fc1ccc(CNCCNc2ncnc3c2cnn3-c2ccccc2)cc1,83.1%
5,O=C1c2cc3c(cc2-c2c1c1ccc(Cl)cc1c(=O)n2C[C@H](O)CO)OCO3,-14.9% (active)
6,CCN(CC)C(=O)C[N+](C)(C)CCOC(c1ccccc1)c1ccccc1,97.5%
7,C=C(C)[C@@H]1CC[C@]2(CO)CC[C@]3(C)[C@H](CC[C@@H]4[C@@]5(C)CC[C@H](O)C(C)(C)[C@@H]5CC[C@]43C)[C@@H]12,66.4%
8,CC(=O)c1cccs1,130%
9,CC(=O)c1ccc2oc(=O)n(Cc3ccc(C#N)cc3)c(=O)c2c1,109%
10,O=c1oc2c(cnc3ccccc32)cc1-c1cccc(Cl)c1,102%
11,CN(C)CCOc1nc2c3cc([N+](=O)[O-])ccc3nn2c2ccccc12,11.7%
12,COc1ccc(/C=C2\COc3ccc(O)cc3C2=O)cc1,-33.1% (active)
13,COc1ccc(NNS(=O)(=O)O)cc1,103%
14,COc1ccccc1CNCCCCCCCCCCCCN1C(=O)c2ccc3c4c(ccc(c24)C1=O)C(=O)N(CCCCCCCCCCCCNCc1ccccc1OC)C3=O,85.8%
15,COc1ccc(/C(=N\O)c2cc(C)c(OC)c(C)c2)cc1O,-18.3% (active)
16,C[n+]1c2ccccc2c(Nc2ccc(N3CCCCC3)cc2)c2[nH]c3ccccc3c21,-55.6% (active)
17,O=C1C=C(Nc2ccc([N+](=O)[O-])cc2)c2ccccc2C1=O,3.59% (active)
18,NCCCNc1nc2ccccc2c2c(=O)c3cc(C(F)(F)F)ccc3sc12,-23% (active)
19,Cc1cc(Oc2ccccc2)ccc1Nc1ncnc2ccc(-c3cnc(Cl)c(NS(C)(=O)=O)c3)cc12,30.3%
20,N=C(N)Sc1cccc[n+]1[O-],27.8%
